An excerpt weighted towards active compounds, which were near 7.4% of everything screened.
MITF inh = inhibitors of MITF; TRPM1 promoter luciferase, luminescence, 24 h; inhibition, % (concentration not given with the values); 0.28% of 37,000 active; AID 2240; in the data active means inhibition above about 85%; inconclusive means no clear call, values can overlap the other calls; inactive means below about 68%;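 further: human melanocyte line stably carrying TRPM1 promoter luciferase reporter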
YB-1 expr inh = YB-1 expression inhibition | U2OS, qRT-PCR YB-1 vs CDIP delta delta Cp, 16 h; stronger effect = higher value; zero = DMSO, each unit about twofold | delta delta Cp (YB-1 minus CDIP) (no concentration beside the values) | 0.37% of 30,000 active | AID 434959;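 active means delta delta Cp rounded down to an integer at or above 3, about 3 SD of DMSO wells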;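 further: higher means less YB-1 transcript or more CDIP transcript relative to DMSO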
PD-1 reverse act = activators reversing PD-1 mediated T-cell inhibition; activation, % (test concentration not listed); 29,000 tested, under 10 active; primary human CD4 T cells, PD-L1 beads, CellTiter-Glo 96 h; AID 2316; call rule not given here;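 further: 0% = median vehicle wells and 100% = positive control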
NOMO-1 viab = STK33 inhibitor candidate reducing NOMO-1 cell viability; 7.5% of 37,000 active; NOMO-1 AML viability, CellTiter-Glo luminescence, 72 h; inhibition, % (test concentration not listed); in the data active means inhibition above about 80%; inconclusive means no clear call, values can overlap the other calls
Shh pathway inh = blocks Sonic Hedgehog signaling | Shh-LIGHT2 Gli-luciferase reporter, 30 h | 2.1% of 22,000 active | inhibition, % (test concentration not listed);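 active means mean inhibition across valid replicates above about 65%, limit read from the data; inconclusive means mean under the limit, yet half or more replicates past it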;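 further: pathway switched on by Shh-conditioned medium diluted 1 in 25 in low serum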
* marks the source's active call; other numbers are inactive results; ? = inconclusive; . = not tested or not shown.

SMILES | MITF inh | YB-1 expr inh | PD-1 reverse act | NOMO-1 viab | Shh pathway inh
COc1ccc(S(=O)(=O)Nc2ccc3c(c2)C(=O)N([C@H](C)CO)C[C@@H](C)[C@H](CN(C)Cc2ccc(-c4ccccc4)cc2)O3)cc1 | -3 | . | 2 | 17 | .
C[C@@H]1CN([C@@H](C)CO)C(=O)c2cccc(NC(=O)C3CC3)c2O[C@@H]1CN(C)C(=O)Nc1ccc(C(F)(F)F)cc1 | 9 | 1.7 | -1 | 32 | 2
C[C@H](CO)N1C[C@H](C)[C@H](CN(C)Cc2ccc(Cl)c(Cl)c2)Oc2ccc(NC(=O)Nc3ccc(F)cc3)cc2CC1=O | 3 | -0.11 | -1 | 75 | 14
C=CCn1c(-c2cccs2)nc(-c2ccccc2)c1-c1ccccc1 | 27 | 0.37 | -5 | 121* | 24
NC(=O)c1ccc(NC(=O)CNS(=O)(=O)c2cc(Cl)ccc2Cl)cc1 | 6 | . | 2 | -13 | .
COc1ccc(NC(=O)Nc2cccc3c2O[C@@H](CN(C)Cc2ccc(Cl)c(Cl)c2)[C@H](C)CN([C@H](C)CO)C3=O)cc1 | 41 | 0.05 | . | 102* | -5
OCCNc1nc2ccccc2n1CCOc1ccccc1 | -1 | . | -1 | 24 | .
Cc1cc(C)nc(S/C=C/C(=O)c2ccc(Cl)cc2)n1 | 0 | 0.23 | -1 | 121* | -18
O=C(CC1(O)C(=O)N(Cc2ccc(Cl)cc2)c2ccc(Cl)cc21)c1ccco1 (centres undefined) | 25 | . | 2 | 114* | .
Cc1cc(C(=O)Nc2cccc3c2O[C@H](CN(C)Cc2ccc(Oc4ccccc4)cc2)[C@@H](C)CN([C@@H](C)CO)C3=O)n(C)n1 | 45 | -0.25 | -2 | 70 | 77*
C[C@@H]1O[C@@H](O[C@@H]2[C@@H](O)[C@H](OC(=O)[C@]34CCC(C)(C)CC3C3=CCC5[C@@]6(C)CC[C@H](OC7OC(CO)C(OC8OCC(O)C(O)C8O)C(O)C7O)C(C)(C)C6CC[C@@]5(C)[C@]3(C)CC4O)O[C@H]2CO)[C@H](O)[C@H](O)[C@H]1O[C@H]1OC[C@](O)(CO)[C@H]1O (some centres undefined) | 14 | 0.39 | -13 | 95* | ?
COc1ccc(NC(=O)N(C)C[C@@H]2Oc3ccc(NC(=O)Cc4cn(C)c5ccccc45)cc3C(=O)N([C@@H](C)CO)C[C@@H]2C)cc1 | 11 | 0.071 | -1 | 22 | .
COc1ccc(CN(C)C[C@@H]2OCCCC[C@@H](C)Oc3ccc(NC(=O)Nc4ccc(C(F)(F)F)cc4)cc3C(=O)N([C@H](C)CO)C[C@@H]2C)cc1 | -5 | 0.037 | -5 | 113* | 21
COc1ccc(S(=O)(=O)Nc2ccc3c(c2)CC(=O)N([C@@H](C)CO)C[C@H](C)[C@H](CN(C)Cc2ccc(-c4ccccc4)cc2)O3)cc1 | 14 | -0.27 | 0 | 90* | -21
C[C@H](CO)N1C[C@H](C)[C@H](CN(C)Cc2ccc(C(=O)Nc3ccccc3N)cc2)Oc2c(NC(=O)C3CCCCC3)cccc2C1=O | -13 | 0.059 | -2 | 127* | .
C[C@@H]1CN([C@@H](C)CO)C(=O)c2cc(NS(=O)(=O)c3cccs3)ccc2O[C@@H]1CN(C)C(=O)Nc1ccc(F)cc1 | 10 | -0.015 | 0 | -12 | 10
C[C@H](CO)N1C[C@H](C)[C@H](CN(C)C(=O)Nc2cccc3ccccc23)Oc2ccc(NC(=O)Nc3ccccc3)cc2C1=O | -2 | -0.41 | 1 | -1 | 5
C[C@@H]1CN([C@H](C)CO)C(=O)c2cc(NS(=O)(=O)c3ccc(F)cc3)ccc2O[C@H]1CN(C)Cc1ccc(-c2ccccc2)cc1 | 2 | -1.2 | 2 | 97* | .
COc1ccc(S(=O)(=O)Nc2ccc3c(c2)C(=O)N([C@H](C)CO)C[C@H](C)[C@@H](CN(C)Cc2ccc(C(F)(F)F)cc2)OCCCC[C@@H](C)O3)cc1 | 37 | 0.14 | . | ? | 17
C[C@H]1CN([C@@H](C)CO)C(=O)c2cccc(NC(=O)Nc3ccc4c(c3)OCO4)c2O[C@@H]1CN(C)C(=O)Nc1ccc2c(c1)OCO2 | -22 | -0.33 | -1 | 41 | -11
C=CCOC(Cn1ccnc1)c1ccc(Cl)cc1Cl (centres undefined) | 21 | 0.082 | . | 16 | 36
C[C@H](CO)N1C[C@H](C)[C@@H](CN(C)Cc2ccccc2)Oc2c(NC(=O)c3ccc(-c4nccs4)cc3)cccc2C1=O | 21 | 0.76 | -4 | 97* | 42
O=C(Nc1cc2c(ccc3ccccc32)oc1=O)c1ccccc1 | 27 | 3.3* | 0 | 15 | -20
COc1c(NC(=O)N(C)C)csc1Cl | -1 | -0.31 | 1 | -10 | -10
C[C@@H]1CN([C@H](C)CO)C(=O)Cc2cc(NC(=O)NC3CCCCC3)ccc2O[C@H]1CN(C)Cc1ccc(C(F)(F)F)cc1 | 20 | 0.17 | . | 93* | 22

Screens (PubChem BioAssay)
